Source: PubChem
PME-1 primary: PME-1 inhibitors via competitive probe labeling, primary screen, biochemical, fluorescence polarization, FP-Rh probe, HTS; Protein phosphatase methylesterase 1 (Homo sapiens), Q9Y570; recombinant PME-1; AID 2130, 2009; inhibition, % at 5.9 µM; actives 0.53% (n = 320,000);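 active = inhibition above the campaign mean of all compounds plus 3 SD, cut at about 26% in these data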;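 also: competitive labeling of PME-1 active site by serine hydrolase directed probe; 0% = PME-1 with DMSO and 100% = wells lacking PME-1 enzyme; inhibitors block probe labeling so polarization falls and inhibition rises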
PAFAH2 FP inh: PAFAH2 enzyme inhibitors, primary screen, biochemical, fluorescence polarization, human | inhibition, % at 3.39 µM | Platelet-activating factor acetylhydrolase 2, cytoplasmic (Homo sapiens), Q99487 | actives 0.99% (n = 340,000) | recombinant PAFAH2, FP-rhodamine activity probe;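 active = inhibition above the mean over all tested compounds plus 3 SD, cut at about 30% in these data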;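 also: inhibitors block probe labeling of enzyme so polarization drops; 0% = enzyme with DMSO and 100% = wells lacking PAFAH2 protein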
pPAFAH FP inh: pPAFAH enzyme inhibitors, primary screen, biochemical, fluorescence polarization, human; Platelet-activating factor acetylhydrolase (Homo sapiens), Q13093; recombinant pPAFAH, FP-rhodamine probe fluorescence polarization; inhibition, % at 3.39 µM; actives 1.5% (n = 330,000); AID 463082, 2010;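 active = inhibition above the mean inhibition across the screen plus 3 SD, cut at about 25% in these data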;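 also: inhibitors block binding of the rhodamine activity-based probe so polarization drops; 0% = enzyme with DMSO and 100% = wells lacking pPAFAH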
Target sequence (Q13093 whole entry, looked up): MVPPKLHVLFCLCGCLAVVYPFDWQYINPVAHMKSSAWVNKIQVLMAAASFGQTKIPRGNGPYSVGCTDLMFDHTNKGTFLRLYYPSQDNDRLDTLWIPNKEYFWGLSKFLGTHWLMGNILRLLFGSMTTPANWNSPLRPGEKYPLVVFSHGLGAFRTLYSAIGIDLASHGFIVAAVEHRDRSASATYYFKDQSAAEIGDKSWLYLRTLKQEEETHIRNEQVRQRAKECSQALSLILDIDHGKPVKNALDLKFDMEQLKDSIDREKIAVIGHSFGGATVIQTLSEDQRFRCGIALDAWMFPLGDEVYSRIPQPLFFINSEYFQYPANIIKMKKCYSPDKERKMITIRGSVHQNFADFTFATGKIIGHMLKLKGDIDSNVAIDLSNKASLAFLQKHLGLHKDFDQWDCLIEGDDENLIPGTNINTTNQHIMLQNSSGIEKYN
Fam108B counter: mouse Fam108B serine hydrolase inhibitors, primary screen, counter-screen for RBBP9 inhibitor project, biochemical, fluorescence polarization; actives 0.33% (n = 300,000); inhibition, % at 9.51 µM; recombinant Fam108B, FP-Rh probe fluorescence polarization;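 active = inhibition above the screen mean inhibition plus 3 SD, computed separately per campaign, cut at about 18% in these data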;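 also: inhibitors lower polarization as less probe binds the enzyme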
PAFAH1B3 FP inh: PAFAH1B3 enzyme inhibitors, primary screen, biochemical, fluorescence polarization, human; recombinant PAFAH1B3, FP-rhodamine probe; actives 0.28% (n = 340,000); Platelet-activating factor acetylhydrolase IB subunit alpha1 (Homo sapiens), Q15102; AID 492972, 2010; inhibition, % at 3.39 µM;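 active = inhibition above the screen-wide average of all tested compounds plus 3 SD, cut at about 25% in these data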;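 also: 0% = enzyme with DMSO only and 100% = wells lacking PAFAH1B3 protein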
PAFAH1B2 inh: PAFAH1B2 enzyme inhibitors, primary screen, biochemical, fluorescence polarization, human | AID 492953, 2010 | Platelet-activating factor acetylhydrolase IB subunit alpha2 (Homo sapiens), P68402 | recombinant PAFAH1B2, FP-rhodamine activity probe | actives 1.2% (n = 340,000) | inhibition, % at 3.39 µM;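 active = inhibition above the mean of all tested compounds plus 3 SD, cut at about 24% in these data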;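 also: 0% = enzyme with DMSO and 100% = wells lacking PAFAH1B2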
Target sequence (P68402 whole entry, looked up): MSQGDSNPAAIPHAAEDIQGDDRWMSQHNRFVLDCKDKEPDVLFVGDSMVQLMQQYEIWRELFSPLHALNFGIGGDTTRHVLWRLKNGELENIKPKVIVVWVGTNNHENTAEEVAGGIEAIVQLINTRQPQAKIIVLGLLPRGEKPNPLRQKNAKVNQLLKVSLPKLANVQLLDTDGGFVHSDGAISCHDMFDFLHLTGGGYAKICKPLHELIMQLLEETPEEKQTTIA
Fam108b confirm: mouse Fam108b serine hydrolase inhibitors, confirmation, counter-screen for RBBP9 inhibitor project, biochemical, fluorescence polarization, triplicate; AID 1978, 2009; actives 44% (n = 930); shares compounds with Fam108B counter; recombinant Fam108b, FP-Rh probe fluorescence polarization; inhibition, % at 9.51 µM;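 active = inhibition above a limit from the primary screen, the mean over all compounds plus 3 SD, cut at about 19% in these data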;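 also: 0% = median of active Fam108b wells and 100% = catalytically dead S170A mutant; inhibitors free the probe so polarization falls as inhibition rises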
Fam108b ABPP HTS: inhibition of mouse Fam108b by HTS hits, late-stage follow-up, biochemical, gel-based ABPP, soluble recombinant form. inhibition, % at 20 µM. actives 44% (n = 260). fluorophosphonate probe. shares compounds with Fam108B counter; in the data active = inhibition above about 40%
pPAFAH FP conf: pPAFAH (PLA2G7) enzyme inhibitors, confirmation, biochemical, fluorescence polarization, human. recombinant pPAFAH, FP-Rh probe fluorescence polarization. AID 463230, 2010. shares compounds with pPAFAH FP inh. actives 72% (n = 2,300). inhibition, % at 3.39 µM;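 active = mean inhibition of the triplicate above the hit cutoff set for the earlier primary screen, cut at about 25% in these data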;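 also: 0% = enzyme with DMSO and 100% = wells lacking pPAFAH enzyme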
PAFAH1B3 conf FP: PAFAH1B3 enzyme inhibitors, confirmation, biochemical, fluorescence polarization, human; shares compounds with PAFAH1B3 FP inh; recombinant PAFAH1B3, FP-Rh activity-based probe; inhibition, % at 3.39 µM; actives 30% (n = 390);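 active = average inhibition over triplicate runs above the hit cutoff set in the earlier primary screen, cut at about 25% in these data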;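 also: 0% = enzyme with DMSO and 100% = wells lacking PAFAH1B3 protein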
* hit, by the source's call; · = no result shown; ! = not active in a repeat. An excerpt weighted towards active compounds, which were near 2.9% of everything screened.

SMILES	PME-1 primary	PAFAH2 FP inh	pPAFAH FP inh	Fam108B counter	PAFAH1B3 FP inh	PAFAH1B2 inh	pPAFAH FP conf	others
CCCCn1c(NC(=O)c2ccco2)c(C(=O)OCC)c2nc3ccccc3nc21	19.1	17.5	1.9	48.9*	54.3*	24.7*	·	Fam108b confirm=49.0*;Fam108b ABPP HTS=35.0
CCOc1ccccc1-n1c(O)c(C=Nc2ccc(N(CC)CC)cc2)c(=O)[nH]c1=O	4.7	-0.6	43.6*	-0.5	4.1	3.1	5.1
CC(=O)Nc1ccc(OC(=O)N(C)c2ccc(C)cc2)cc1	-4.3	-4.0	5.3	1.7	9.8	7.5	·
CC1(C(O)(C#CCN2CCCCC2)c2ccccc2)CCCC1 (stereo not given)	-2.1	-3.3	0.1	2.5	7.2	4.5	·
CCOP(=O)(Oc1ccccc1)c1c([N+](=O)[O-])cc(C(F)(F)F)cc1[N+](=O)[O-] (stereo not given)	0.7	3.6	3.5	2.8	-2.2	4.2	·
NC(Cc1cc(O)c(O)cc1O)C(=O)O (stereo not given)	38.2*	·	84.0*	79.5*	·	·	·	Fam108b confirm=100.9*;Fam108b ABPP HTS=50.0*
O=[N+]([O-])/C=C/c1c(Cl)cccc1Cl	·	9.6	·	·	5.5	0.5	·
CN(C)[C@@H]1C(=O)C(C(N)=O)=C(O)[C@@]2(O)C(=O)C3=C(O)c4c(O)cccc4[C@@](C)(O)[C@H]3[C@H](O)[C@@H]12	-6.2	64.2*	81.6*	59.5*	57.2*	34.9*	75.2*	Fam108b confirm=67.3*!;Fam108b ABPP HTS=0.0
CN1C(=O)/C(=C/c2cccn2-c2ccc3ccccc3c2)C(=O)NC1=S	2.4	39.1*	39.5*	11.2	9.5	38.8*	13.0
CCN(CC)c1ccc(N=Cc2c(O)n(Cc3ccccc3)c(=O)[nH]c2=O)cc1	2.0	0.4	-1.6	2.0	5.4	0.7	·
CCN(CC)c1ccc(N=Cc2c(O)n(-c3ccccc3C)c(=O)[nH]c2=O)cc1	6.4	5.7	38.5*	-3.3	8.5	-7.7	7.4
CC1C2Cc3ccc(O)cc3[C@]1(C)CCN2CCc1ccccc1 (stereo not given in full)	·	-0.3	-0.6	·	1.2	2.8	·
CCOC(=O)c1c(N)n(Cc2ccco2)c2nc3ccccc3nc12	0.2	-2.3	8.7	3.5	4.5	3.6	·
CCN(CC)c1ccc(N=Cc2c(O)[nH]c(=O)[nH]c2=O)cc1	8.3	11.2	45.4*	-0.7	5.4	1.2	3.4
CC(C)C[C@H]1C(=O)N2CCCC2[C@]2(O)O[C@](NC(=O)[C@@H]3C=C4c5cccc6[nH]cc(c56)CC4N(C)C3)(C(C)C)C(=O)N12 (stereo not given in full)	11.6	-7.9	16.7	18.7*	38.7*	15.0	·	Fam108b confirm=17.3
N#CC1C(C#N)C2CCC1C1C2N1c1ccccc1 (stereo not given)	·	4.1	·	·	0.4	-1.6	·
Cc1ccccc1OCCN=Cc1c(O)n(C)c(=O)n(C)c1=O	4.2	2.6	8.7	2.9	1.2	3.2	·
O=C1NC(=S)NC(=O)C1=Cc1cccn1-c1ccc(O)cc1	·	25.4	·	·	5.3	5.5	·
COc1ccc(N2C(=O)NC(=O)/C(=C\c3ccc([N+](=O)[O-])s3)C2=O)cc1	-4.6	26.8	37.5*	16.4	23.6	21.2	35.0*
COc1ccccc1N1C(=O)NC(=O)/C(=C/c2ccc([N+](=O)[O-])s2)C1=O	-1.3	·	51.2*	24.5*	·	·	41.8*
CC(=O)c1ccc2c(c1)C1C(Cl)C(Sc3ccccc3[N+](=O)[O-])CC1C(C(=O)O)N2 (stereo not given)	30.8*	41.8*	54.1*	56.2*	30.8*	7.7	27.4*	Fam108b confirm=5.3
CCN1C(=O)C(=C/C=C/c2ccco2)C(=O)N(CC)C1=S	-69.2	-58.4	-27.6	-40.0	-87.5	-41.6	·
CCOc1ccc(-n2c(O)c(C=Nc3ccc(N(CC)CC)cc3)c(=O)[nH]c2=O)cc1	-4.2	2.9	3.1	1.4	7.0	2.7	·
COC(=O)c1nc(-c2ccc3c(n2)C(=O)C(N)=C(OC)C3=O)c(N)c(-c2ccc(OC)c(OC)c2O)c1C	65.9*	22.4	12.3	48.8*	70.3*	23.5	·	Fam108b confirm=62.7*;Fam108b ABPP HTS=0.0;PAFAH1B3 conf FP=66.8*
CC(C)N1C(=O)/C(=C/C=C/c2ccco2)C(=O)N(Cc2ccco2)C1=O	-16.4	21.8	38.0*	-0.7	-0.7	3.5	0.8
SMILES	PME-1 primary	PAFAH2 FP inh	pPAFAH FP inh	Fam108B counter	PAFAH1B3 FP inh	PAFAH1B2 inh	pPAFAH FP conf	others
COc1ccc(N2C(=O)NC(=O)/C(=C/c3ccc([N+](=O)[O-])s3)C2=O)cc1	-4.5	·	44.4*	9.5	·	·	46.6*
CC(CCc1ccccc1)NCCC#N (stereo not given)	1.0	6.7	4.7	-2.4	3.9	12.7	·
O=C(NN=Cc1ccc(N(CCCl)CCCl)cc1)C(=O)c1c[nH]c2ccccc12	·	-9.4	·	·	-19.0	-11.7	·
O=C(c1ccc2nc(-c3ccco3)c(-c3ccco3)nc2c1)N1CCC2(CC1)OCCO2	-6.3	18.4	61.5*	23.4*	20.7	14.2	3.1	Fam108b confirm=8.6
O=c1[nH]c(O)c(C=Nc2ccccc2[N+](=O)[O-])c(=O)[nH]1	-0.3	·	4.5	2.5	·	·	·
O=C(O)c1cccc2c1NC(C(=O)O)C1CC(Sc3ccccc3[N+](=O)[O-])C(Cl)C21 (stereo not given)	17.6	81.7*	95.7*	74.8*	49.2*	30.8*	78.8*	Fam108b confirm=53.6*;Fam108b ABPP HTS=0.0
CCN(CC)c1ccc(N=Cc2c(O)n(-c3ccccc3)c(=O)[nH]c2=O)cc1	-0.3	4.5	48.7*	-0.2	2.1	3.4	-3.7
N#C/C(=C\c1ccc(O)cc1)C(=O)O (tested in a mixture with another compound)	·	-7.7	·	·	7.2	-4.1	·
